Here are results for 73 compounds from ChEMBL document CHEMBL4513216, “Probing the Open Global Health Chemical Diversity Library for Multistage-Active Starting Points for Next-Generation Antimalarials” (ACS Infect Dis, 2020).

The campaign covered roughly 69,000 compounds. About 8,600 (12%) showed an effect of 50% or more. What follows is part of a selection rich in strong results, with near analogues and random picks from the rest.

The test system of the assay is Plasmodium berghei. Kind of assay: Screen against P. berghei liver stage (PbLuc), transformed with Luciferase, at 10uM. The note with it: tested at 10 uM. Format: functional, HepG2.
In the case of `Cc1cnn(CCC(=O)N2CCN(C(=O)C3CC3)[C@@H]3CS(=O)(=O)C[C@@H]32)c1`, the INHIBITION is given as 3%.
The figure for `O=C(Nc1cccc2c1CCCC2)c1cccc(CN2CC[C@H](O)C2)c1` is 37.6%.
As to `CC(c1ccccc1)N(C)C(=O)CNCCn1cccn1` (stereo not drawn), the INHIBITION turned out to be 31.1%.
The figure for `Cn1ccc(C(=O)N2C[C@@H]3CCN(c4cccnc4)C[C@@H]3C2)n1` is 32.1%; for `c1nc(COCC2CC2)c2n1CCCN(CC1CC1)C2` it is 11.5%; for `Cc1ncc(S(=O)(=O)N(CC(C)C)c2cccc(O)c2)s1` it is 61%.
The figure for `CCOc1ccc(CNCC(O)c2ccccc2)cc1Cl` (stereo not drawn) is 59.5%; for `O=C(CCN1CCc2c(ncn2C2CC2)C1)NC1CCCC1` it is -45.6%; for `COCCN(Cc1ccc(F)cc1Cl)C(=O)c1cnn(C)c1C` it is 80.2%.
In the case of `CO[C@@H]1CCN(c2nnc(C)s2)C[C@@H]1Cc1cccc(C)c1`, the INHIBITION is recorded as 2.41%.
On to `CC(C)(C)[S+]([O-])CCNC(=O)c1csc(NC2CC2)n1` (stereo not drawn), for which the INHIBITION is reported as -12.1%.
The figure for `O=C(Cn1nc2c(cc1=O)CCCC2)NC(C(=O)O)c1ccccc1` (stereo not drawn) is 69.8%; for `O=C(c1ccncc1)N1C[C@H]2CC[C@@H](C1)N(S(=O)(=O)c1cccnc1)C2` it is -66.4%.
The figure for `N#CC1(NC(=O)CN2CCC(c3ccnn3CCO)CC2)CCCC1` is 37.9%; for `CCC(CNC(=O)c1cc(OC)ccc1Br)N1CCc2ccccc2C1` (stereo not drawn) it is 33.5%.
The figure for `CN(C)CCN1CCOCC2(CCCN(C(=O)c3ccoc3)C2)C1` (stereo not drawn) is 30.3%; for `CC(C)NC(=O)C1CCC2(CCN(c3ncccn3)CC2)CO1` (stereo not drawn) it is 15.7%.
On to `CN(Cc1cccc(F)c1)Cc1nc2c(cnn2C)c(=O)[nH]1`, for which the INHIBITION is on record as 23.7%.
The figure for `COC1CN(CCO)S(=O)(=O)c2ccccc21` (stereo not drawn) is 35.1%.
The figure for `CC(C)CC(=O)N1CC(=O)c2sc(NCCc3ccccc3)nc2C1` is 35.2%.
The figure for `NC(=O)CC1CCN(c2cncc(OCc3ccccc3)n2)CC1` is 12.4%.
For the compound `CN1CCCC1CCn1ccnc1-c1nc2ccccc2[nH]1` (stereo not drawn), the INHIBITION came out at 53.9%.
In the case of `CCN(CCO)C(=O)c1cc(Cn2c(C)nc3ccccc32)[nH]n1`, the INHIBITION was 24.9%.
The figure for `CC(=O)Nc1nc(C(=O)N2CCCC(c3cc(C)[nH]n3)C2)cs1` (stereo not drawn) is 22.3%; for `Fc1cccc(CNCC2OCCc3cn(CC4CCOCC4)nc32)c1` (stereo not drawn) it is 68.4%.
The figure for `O=C1Nc2ccccc2CC12CCCN2Cc1ccc(F)cc1` (stereo not drawn) is -38.7%; for `CCc1nc(C(=O)N2CCN(C)CC2)nn1-c1ccccc1Cl` it is 34.7%.
The figure for `CN(C)C(=O)c1cn[nH]c1C1(C)CCCN(Cc2ccccn2)C1` (stereo not drawn) is 40%; for `O=C(c1ccc(F)cc1)N1C[C@H]2CCC[C@@]2(COCc2ccccn2)C1` it is 40.9%; for `c1cnc(N2CCO[C@H]3CN(CC4CCC4)C[C@H]32)cn1` it is 62%.
Regarding `CCn1nc(C)c(NC(=O)c2nnn(Cc3ccccc3)c2OC)c1C`, the INHIBITION came to 27.5%.
The figure for `CC(C)CN(CCc1ccccc1)Cc1nc2c(cnn2C)c(=O)[nH]1` is 29.2%; for `COc1ccccc1C1(CNC(=O)NCc2noc(C)n2)CC1` it is 4.66%.
The figure for `O=c1[nH]ccn1CCCN1CC=C(c2cnn(-c3ccccc3)c2)CC1` is -95.3%.
For `Cn1ccnc1CNCC1CCCN1c1cccnn1` (stereo not drawn), the INHIBITION was -31.5%.
As to `COc1cccc(CNCc2ccc(NC(=O)NC(C)C)cc2)c1`, the INHIBITION was 29.4%.
Consider `Cc1cc(C)cc(CNC(C)c2c(C)nn(C)c2C)c1` (stereo not drawn), for which the INHIBITION was 58%.
Turning to `Cc1ccc2c(c1)CN(C(=O)c1ccccc1F)C(CN(C)C)CO2` (stereo not drawn), the INHIBITION worked out at 23.9%.
The figure for `CC(Nc1ncnc2c1CCNC2)c1ccc(C(C)(C)C)cc1` (stereo not drawn) is 65%; for `Cn1c(CN2CCCC(c3noc(C4CC4)n3)C2)cc(=O)n(C)c1=O` (stereo not drawn) it is -50.5%; for `COC[C@]1(O)CCN(C(=O)c2ccc(CN(C)C)o2)CC1(C)C` it is 76.5%.
The figure for `O=C1O[C@@H]2CN(c3ccccn3)C[C@@H]2N1CCCc1ccc(F)cc1` is 86.7%; for `COCCN1C[C@H]2CCN(C(=O)Nc3ccccc3C)CC[C@H]2S1(=O)=O` it is 34.6%.
`CC1(C(=O)N2CCOCC2)CN(CC2CCOCC2)CCO1` (stereo not drawn): the INHIBITION was 7.25%.
The figure for `Cc1cc(-c2ccnn2C)nc(C2CCCN(S(C)(=O)=O)C2)n1` (stereo not drawn) is 16.99%.
The figure for `O=C(N[C@@H]1CCC[C@@H](n2ccnc2)[C@@H]1O)c1ccc2c(c1)CCCC2` is 38.2%; for `O=C(c1ccccc1F)N1CCCC1Cn1c(=O)oc2ccccc21` (stereo not drawn) it is -1.4%; for `Cc1nc(O)cc(CCNC(=O)c2ccccc2N2CCCC2)n1` it is 18.5%.
The figure for `CN(CCc1ccccn1)C(=O)c1cn(CCN2CCNCC2)nn1` is -60.7%; for `Cc1noc(C)c1C(=O)N1C[C@H]2CCC[C@@]2(COc2ccccn2)C1` it is 34.7%.
Take `NCC(CO)Cc1ccc(OC(F)(F)F)cc1` (stereo not drawn): the INHIBITION was 19%.
With `CCOCC(=O)N1CC[C@@H]2O[C@@H](C)C[C@H]2C1`, the INHIBITION is 43.9%.
The figure for `COc1ccccc1C(=O)N1CC(=O)N(CC2CC2)CC(O)C1` (stereo not drawn) is 34.3%; for `Cc1ccc(NS(=O)(=O)c2cnn(Cc3ccccc3)c2)c(C(=O)O)c1` it is 51.6%; for `CCOC(=O)[C@@H]1[C@@H](O)C(=O)N(C)C12CCN(C(=O)c1ccco1)CC2` it is -3.5%.
The figure for `CCN(CC)S(=O)(=O)c1csc(C(=O)N2CCC(C(N)=O)CC2)c1` is 49.9%; for `CCN(Cc1cccc(C(=O)Nc2cn(C)nn2)c1)[C@H]1COC[C@@H]1O` it is 35.7%.
The figure for `CCCc1[nH]n(C)c(=N)c1-c1ccc2c(c1)OCO2` is 27.6%.
Take `CC(=O)NCc1cc2n(n1)CCN(Cc1cccc(Cl)c1F)C2`: the INHIBITION was 10.7%.
Turning to `CCN(C)c1ccc(CNS(=O)(=O)CC2CCCO2)cc1F` (stereo not drawn), the INHIBITION amounted to 24.4%.
The figure for `CNC(=O)[C@@H]1C[C@H]2CN(c3ncccn3)C[C@H]2N1C(C)C` is 24.6%.
The figure for `O=C1CC(c2ccsc2)c2c(n(C3CCOCC3)[nH]c2=O)N1` (stereo not drawn) is 19%; for `Cc1cc(C)c(S(N)(=O)=O)cc1C(=O)NCCN1CCCCC1` it is 42.1%; for `Cc1ccc(S(=O)(=O)N2CCc3ccc(F)cc32)cc1C(=O)O` it is -3.2%.
The figure for `O=C(C1=CCCC1)N1C[C@@H]2COC[C@]2(COc2cccnc2)C1` is 33%; for `NC(=O)NCCC(=O)N1CCC(c2cc(Cc3ccccc3)n[nH]2)CC1` it is -5.22%.
With `O=C(NCCOc1ccc2c(c1)OCO2)N1CCCC(CO)C1` (stereo not drawn), the INHIBITION is given as -27.8%.
The figure for `N#Cc1cnc(NCc2ccc(C(=O)NC3CC3)cc2)c(Cl)c1` is -32.9%.
The figure for `CC(NCC1=Cc2cc(Cl)ccc2OC1)c1nnc2n1CCCC2` (stereo not drawn) is 0.139%; for `CC(=O)c1cccc(NC(=O)CN2CCCC(C3OCCO3)C2)c1` (stereo not drawn) it is 53.4%.
The figure for `Cc1cccc2sc(NC(=O)CN3CCCC(O)(CO)C3)nc12` (stereo not drawn) is 74.5%; for `CCN(CC1CN(Cc2ccccn2)CCO1)c1cccnn1` (stereo not drawn) it is -32.2%; for `CNC(=O)[C@H]1C[C@@H]2CN(S(=O)(=O)Cc3ccccc3)C[C@@H]2N1C` it is -15.7%.
